Assay results as given in PubChem BioAssay (EPA / NIEHS).
Results filed as inconclusive are left out. Activity calls are given as the source filed them. Rule for the calls, unless noted: active = hit-call score of the fitted dose curve at least 0.9, where 1 is the maximum; inactive = score below 0.9.

Experiments:
[1] = read-out: Vascular cell adhesion molecule 1 (VCAM1), VCAM1 (gene 7412); test: BSK_LPS_VCAM1: BioMAP Diversity Plus: LPS Assay for Vascular cell adhesion molecule 1 (VCAM1) Biomarker Activity (AID 2283086); settings: primary human HUVEC with PBMC; actives raise or lower the signal
In short: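 Measured by ELISA: VCAM-1 in LPS-activated HUVEC/PBMC co-cultures 24 h after treatment. Values reflect bidirectional fitting with DMSO as baseline.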

CD38, CD38 (gene 952) = test: BSK_SAg_CD38: BioMAP Diversity Plus: SAg Assay for CD38 Biomarker Activity (AID 2283087); settings: primary human HUVEC with PBMC; actives raise or lower the signal
In short: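 Measures CD38 on a human endothelial/PBMC co-culture driven by SEB and TSST-1, 24 h after compound exposure, using ELISA with fluorescence detection; DMSO defines baseline for bidirectional curve fitting.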

CD40, CD40 (gene 958) = test: BSK_SAg_CD40: BioMAP Diversity Plus: SAg Assay for CD40 Biomarker Activity (AID 2283088); settings: primary human HUVEC with PBMC; actives raise or lower the signal
In short: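 Endpoint derived by fitting increases or decreases versus DMSO controls. CD40 is detected by fluorescence ELISA in a human vascular co-culture of endothelium and PBMC at 24 h.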

CD69, CD69 (gene 969) = test: BSK_SAg_CD69: BioMAP Diversity Plus: SAg Assay for CD69 Biomarker Activity (AID 2283089); settings: primary human HUVEC with PBMC; actives raise or lower the signal
In short: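 ELISA, fluorescence read-out: CD69 on human umbilical vein endothelial cell + PBMC co-culture, 24 h post-dosing. Gain or loss of signal fitted bidirectionally against DMSO baseline.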

[2] = read-out: E-selectin (Homo sapiens) (UniProt P16581); test: BSK_SAg_Eselectin: BioMAP Diversity Plus: SAg Assay for Eselectin Biomarker Activity (AID 2283091); settings: primary human HUVEC with PBMC; actives raise or lower the signal
In short: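 Endpoint values derive from bidirectional fitting relative to DMSO, using ELISA-measured E-selectin in a human vascular co-culture (umbilical vein endothelium plus PBMC) sampled 24 h after dosing.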

[3] = read-out: Monokine induced gamma interferon (MIG), CXCL9 (gene 4283); test: BSK_SAg_MIG: BioMAP Diversity Plus: SAg Assay for Monokine induced gamma interferon (MIG) Biomarker Activity (AID 2283092); settings: primary human HUVEC with PBMC; actives raise or lower the signal
In short: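 ELISA readout of MIG/CXCL9; primary human umbilical vein endothelial cells co-cultured with peripheral blood mononuclear cells; 24 h post-dose; gain/loss fit vs DMSO baseline.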

[4] = BSK_SAg_PBMCCytotoxicity: PBMC Cytotoxicity Assessment in the BioMAP Diversity Plus: SAg Assay (AID 2283093); settings: primary human HUVEC with PBMC;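 note: fitted both ways against DMSO so a hit may be loss or gain of signal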;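 for AC50: PBMC superantigen activated with SEB plus TSST-1 one hour after compound addition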
In short: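 PBMC viability by Alamar Blue reduction, fluorescence read at 546/580 nm after 6 h dye exposure. Cells were dosed 1 h before SEB plus TSST-1 activation (20 ng/mL final each), then held 90 h; endothelial/PBMC human co-culture.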

[5] = read-out: Interleukin-8 (IL8), CXCL8 (gene 3576); test: BSK_SAg_IL8: BioMAP Diversity Plus: SAg Assay for Interleukin-8 (IL8) Biomarker Activity (AID 2283094); settings: primary human HUVEC with PBMC; actives raise or lower the signal
In short: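 Primary human endothelial cells with PBMC, exposed 24 h; IL-8 determined by ELISA, analysed bidirectionally relative to DMSO.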

[6] = BSK_SAg_Proliferation: Cell Proliferation Assessment in the BioMAP Diversity Plus: SAg Assay (AID 2283095); settings: primary human HUVEC with PBMC;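 note: relative cell number as total protein by SRB absorbance in sub-confluent culture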
In short: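 A human primary co-culture of umbilical vein endothelium and blood mononuclear cells receives compound; relative cell number is quantified at 96 h by SRB staining and 560 nm absorbance, with DMSO-referenced bidirectional curve fitting.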

[7] = BSK_SAg_SRB: Viability Assessment in the BioMAP Diversity Plus: SAg Assay (AID 2283096); settings: primary human HUVEC with PBMC;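 note: cells read one day after compound addition; hits may be either gain or loss of signal compared with DMSO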
In short: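 Compounds were added to a human vascular co-culture of umbilical vein endothelium and PBMC. After 24 h, parallel cultures were fixed with 10% TCA, stained with 0.1% sulforhodamine B and read at 560 nm. Gain or loss of signal was fitted relative to DMSO.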

[8] = target: human CYP1A1, CYP1A1 (gene 1543) (UniProt P04798); test: NVS_ADME_hCYP1A1: NovaScreen (NVS) CYP450-related Enzyme Activity (ADME) Assay for human CYP1A1 (AID 2283100; active = hit-call score of the fitted dose curve at least 0.9, where 1 is the maximum)
Sequence of human CYP1A1, CYP1A1 (gene 1543) (P04798 whole entry, looked up): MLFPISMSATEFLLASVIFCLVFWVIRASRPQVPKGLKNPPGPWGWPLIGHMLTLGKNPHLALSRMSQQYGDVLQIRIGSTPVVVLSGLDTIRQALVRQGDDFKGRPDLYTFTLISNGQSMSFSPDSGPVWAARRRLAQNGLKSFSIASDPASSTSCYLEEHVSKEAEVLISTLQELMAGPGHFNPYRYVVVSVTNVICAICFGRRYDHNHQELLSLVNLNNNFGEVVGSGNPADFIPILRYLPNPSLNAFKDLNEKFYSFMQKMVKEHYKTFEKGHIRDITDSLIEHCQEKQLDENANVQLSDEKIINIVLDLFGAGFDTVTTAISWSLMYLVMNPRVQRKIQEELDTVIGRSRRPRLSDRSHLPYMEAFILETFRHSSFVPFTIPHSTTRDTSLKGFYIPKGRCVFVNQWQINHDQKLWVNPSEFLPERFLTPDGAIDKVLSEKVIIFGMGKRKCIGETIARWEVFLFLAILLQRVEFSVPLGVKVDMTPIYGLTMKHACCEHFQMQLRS
In short: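 Inhibition of recombinant CYP1A1 turnover was assessed fluorometrically in a biochemical format 1 h after compound exposure. Testing began at 10 uM in duplicate and progressed to concentration series reaching 20 uM, with on-plate positive and negative controls.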

[9] = target: human CYP2B6, CYP2B6 (gene 1555) (UniProt P20813); test: NVS_ADME_hCYP2B6: NovaScreen (NVS) CYP450-related Enzyme Activity (ADME) Assay for human CYP2B6 (AID 2283101; active = hit-call score of the fitted dose curve at least 0.9, where 1 is the maximum)
Sequence of human CYP2B6, CYP2B6 (gene 1555) (P20813 whole entry, looked up): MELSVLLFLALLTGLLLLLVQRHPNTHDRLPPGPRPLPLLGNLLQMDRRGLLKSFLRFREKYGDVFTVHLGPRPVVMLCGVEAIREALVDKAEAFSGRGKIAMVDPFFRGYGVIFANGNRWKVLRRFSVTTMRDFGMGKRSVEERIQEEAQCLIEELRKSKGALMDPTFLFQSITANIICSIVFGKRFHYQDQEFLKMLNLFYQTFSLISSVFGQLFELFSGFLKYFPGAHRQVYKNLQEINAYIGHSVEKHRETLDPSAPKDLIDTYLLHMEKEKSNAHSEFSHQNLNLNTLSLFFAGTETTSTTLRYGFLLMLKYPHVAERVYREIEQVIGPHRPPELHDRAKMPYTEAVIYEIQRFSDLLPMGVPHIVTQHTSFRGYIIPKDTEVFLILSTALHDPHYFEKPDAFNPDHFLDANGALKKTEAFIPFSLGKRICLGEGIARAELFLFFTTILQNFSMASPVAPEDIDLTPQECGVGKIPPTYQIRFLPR
In short: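 Fluorescence-based enzyme activity of recombinant human CYP2B6, measured 1 h post-dose against acetonitrile vehicle baseline. Screened at a single concentration of 10 uM in duplicate before concentration-response follow-up.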

[10] = target: human CYP2D6, CYP2D6 (gene 1565) (UniProt P10635); test: NVS_ADME_hCYP2D6: NovaScreen (NVS) CYP450-related Enzyme Activity (ADME) Assay for human CYP2D6 (AID 2283107; active = hit-call score of the fitted dose curve at least 0.9, where 1 is the maximum)
Sequence of human CYP2D6, CYP2D6 (gene 1565) (P10635 whole entry, looked up): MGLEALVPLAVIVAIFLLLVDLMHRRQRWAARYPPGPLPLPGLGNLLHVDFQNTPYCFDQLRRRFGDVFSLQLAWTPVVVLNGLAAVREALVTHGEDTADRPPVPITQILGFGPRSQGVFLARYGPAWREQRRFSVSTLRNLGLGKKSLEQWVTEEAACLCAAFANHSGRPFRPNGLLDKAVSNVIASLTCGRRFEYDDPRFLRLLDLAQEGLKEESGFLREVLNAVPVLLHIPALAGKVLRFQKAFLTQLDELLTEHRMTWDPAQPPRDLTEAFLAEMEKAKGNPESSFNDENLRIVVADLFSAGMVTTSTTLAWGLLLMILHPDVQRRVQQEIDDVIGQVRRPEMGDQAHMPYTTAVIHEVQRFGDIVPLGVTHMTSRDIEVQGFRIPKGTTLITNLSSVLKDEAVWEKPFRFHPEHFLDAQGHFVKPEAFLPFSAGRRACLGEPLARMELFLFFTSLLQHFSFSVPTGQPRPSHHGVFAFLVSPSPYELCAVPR
In short: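 Biochemical fluorescence assay, insect-cell-derived enzyme. Read at 1 h; inhibition taken from loss of signal against acetonitrile. Screened at 10 uM in duplicate, with concentration series for actives.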

[11] = target: human CYP2C9, CYP2C9 (gene 1559) (UniProt P11712); test: NVS_ADME_hCYP2C9: NovaScreen (NVS) CYP450-related Enzyme Activity (ADME) Assay for human CYP2C9 (AID 2283108; active = hit-call score of the fitted dose curve at least 0.9, where 1 is the maximum)
Sequence of human CYP2C9, CYP2C9 (gene 1559) (P11712 whole entry, looked up): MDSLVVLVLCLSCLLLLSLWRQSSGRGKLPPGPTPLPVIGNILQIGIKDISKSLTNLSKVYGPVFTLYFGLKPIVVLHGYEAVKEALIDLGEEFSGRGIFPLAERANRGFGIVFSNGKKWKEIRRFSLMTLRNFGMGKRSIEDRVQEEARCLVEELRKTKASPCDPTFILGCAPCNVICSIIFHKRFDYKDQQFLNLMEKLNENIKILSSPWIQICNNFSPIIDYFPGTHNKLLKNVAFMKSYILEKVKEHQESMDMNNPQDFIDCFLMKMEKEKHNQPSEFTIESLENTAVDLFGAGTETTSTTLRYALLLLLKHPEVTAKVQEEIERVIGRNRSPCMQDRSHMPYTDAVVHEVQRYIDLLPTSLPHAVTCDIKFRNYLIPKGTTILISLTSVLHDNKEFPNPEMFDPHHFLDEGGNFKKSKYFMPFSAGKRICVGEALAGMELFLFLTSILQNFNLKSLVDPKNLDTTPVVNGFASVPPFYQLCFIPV
In short: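 Recombinant human CYP2C9 expressed in SF9 cells, fluorogenic substrate, fluorescence read 0.75 h after dosing. Chemicals first run in duplicate at 10 uM, with actives followed in concentration series; loss of signal versus acetonitrile baseline.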

[12] = target: Cytochrome P450 2C19 (Homo sapiens) (UniProt P33261); test: NVS_ADME_hCYP2C19: NovaScreen (NVS) CYP450-related Enzyme Activity (ADME) Assay for human CYP2C19 (AID 2283113; active = hit-call score of the fitted dose curve at least 0.9, where 1 is the maximum;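 note: potency for inhibition seen as loss of fluorescent signal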)
In short: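 Biochemical CYP2C19 inhibition screen: insect-cell recombinant protein plus fluorescent substrate, 1 h, fluorescence intensity. Acetonitrile defined baseline activity. Single 10 uM concentration in duplicate, with concentration-response follow-up for actives.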

[13] = target: human CYP4F12, CYP4F12 (gene 66002) (UniProt Q9HCS2); test: NVS_ADME_hCYP4F12: NovaScreen (NVS) CYP450-related Enzyme Activity (ADME) Assay for human CYP4F12 (AID 2283111; active = hit-call score of the fitted dose curve at least 0.9, where 1 is the maximum)
Sequence of human CYP4F12, CYP4F12 (gene 66002) (Q9HCS2 whole entry, looked up): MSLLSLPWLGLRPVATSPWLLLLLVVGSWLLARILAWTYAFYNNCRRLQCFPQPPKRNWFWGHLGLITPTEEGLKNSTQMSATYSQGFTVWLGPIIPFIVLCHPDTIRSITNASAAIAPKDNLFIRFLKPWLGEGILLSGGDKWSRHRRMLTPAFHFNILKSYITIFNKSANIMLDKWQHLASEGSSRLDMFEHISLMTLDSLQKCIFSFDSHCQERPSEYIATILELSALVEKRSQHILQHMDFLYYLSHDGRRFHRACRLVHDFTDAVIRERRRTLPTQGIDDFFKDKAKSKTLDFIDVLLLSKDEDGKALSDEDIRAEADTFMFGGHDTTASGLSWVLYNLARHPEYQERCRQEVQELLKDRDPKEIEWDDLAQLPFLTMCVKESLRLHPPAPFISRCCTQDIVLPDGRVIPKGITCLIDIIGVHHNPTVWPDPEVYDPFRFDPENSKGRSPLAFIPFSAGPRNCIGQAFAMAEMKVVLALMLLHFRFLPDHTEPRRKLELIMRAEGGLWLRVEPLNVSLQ
In short: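 Recombinant enzyme with a fluorescent substrate, signal read at 0.5 h post-dose; activity loss analysed relative to acetonitrile. Compounds first run in duplicate at 10 uM, with follow-up concentration-response testing of actives.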

[14] = read-out: Monocyte Chemoattractant Protein-1 (MCP1), CCL2 (gene 6347); test: BSK_SAg_MCP1: BioMAP Diversity Plus: SAg Assay for Monocyte Chemoattractant Protein-1 (MCP1) Biomarker Activity (AID 2283090); settings: primary human HUVEC with PBMC; actives raise or lower the signal
In short: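 Values derive from bidirectional fitting of ELISA-measured MCP1 against DMSO controls. Readings were taken 24 h after dosing human vascular endothelial cells co-cultured with peripheral blood mononuclear cells under superantigen stimulation.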

[15] = target: Cytochrome P450 3A4 (Homo sapiens) (UniProt P08684); test: NVS_ADME_hCYP3A4: NovaScreen (NVS) CYP450-related Enzyme Activity (ADME) Assay for human CYP3A4 (AID 2283110; active = hit-call score of the fitted dose curve at least 0.9, where 1 is the maximum)
Sequence of Cytochrome P450 3A4 (Homo sapiens) (P08684 whole entry, looked up): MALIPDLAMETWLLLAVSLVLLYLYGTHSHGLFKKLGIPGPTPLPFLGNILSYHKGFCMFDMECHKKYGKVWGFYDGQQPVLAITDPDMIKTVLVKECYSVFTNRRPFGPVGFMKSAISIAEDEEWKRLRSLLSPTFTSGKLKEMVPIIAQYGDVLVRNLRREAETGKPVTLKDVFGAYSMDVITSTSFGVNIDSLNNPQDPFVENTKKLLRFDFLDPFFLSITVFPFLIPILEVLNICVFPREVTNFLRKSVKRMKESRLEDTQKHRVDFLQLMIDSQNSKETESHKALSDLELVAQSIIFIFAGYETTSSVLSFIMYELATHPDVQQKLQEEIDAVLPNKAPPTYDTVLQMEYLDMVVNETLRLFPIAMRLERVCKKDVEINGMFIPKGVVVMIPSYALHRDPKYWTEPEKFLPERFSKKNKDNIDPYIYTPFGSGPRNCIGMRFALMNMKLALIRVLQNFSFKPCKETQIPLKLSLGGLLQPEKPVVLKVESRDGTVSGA
In short: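 Recombinant CYP3A4 from insect cells, fluorescence enzyme read-out, 0.33 h after chemical addition. Acetonitrile = negative control/baseline. Primary HTS: 10 uM in duplicate; actives re-tested in concentration series.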

[16] = target: human Acetylcholinesterase (AChE), ACHE (gene 43) (UniProt P22303); test: NVS_ENZ_hAChE: NovaScreen (NVS) Enzymatic Assay for human Acetylcholinesterase (AChE) (AID 2283129; active = hit-call score of the fitted dose curve at least 0.9, where 1 is the maximum)
Sequence of human Acetylcholinesterase (AChE), ACHE (gene 43) (P22303 whole entry, looked up): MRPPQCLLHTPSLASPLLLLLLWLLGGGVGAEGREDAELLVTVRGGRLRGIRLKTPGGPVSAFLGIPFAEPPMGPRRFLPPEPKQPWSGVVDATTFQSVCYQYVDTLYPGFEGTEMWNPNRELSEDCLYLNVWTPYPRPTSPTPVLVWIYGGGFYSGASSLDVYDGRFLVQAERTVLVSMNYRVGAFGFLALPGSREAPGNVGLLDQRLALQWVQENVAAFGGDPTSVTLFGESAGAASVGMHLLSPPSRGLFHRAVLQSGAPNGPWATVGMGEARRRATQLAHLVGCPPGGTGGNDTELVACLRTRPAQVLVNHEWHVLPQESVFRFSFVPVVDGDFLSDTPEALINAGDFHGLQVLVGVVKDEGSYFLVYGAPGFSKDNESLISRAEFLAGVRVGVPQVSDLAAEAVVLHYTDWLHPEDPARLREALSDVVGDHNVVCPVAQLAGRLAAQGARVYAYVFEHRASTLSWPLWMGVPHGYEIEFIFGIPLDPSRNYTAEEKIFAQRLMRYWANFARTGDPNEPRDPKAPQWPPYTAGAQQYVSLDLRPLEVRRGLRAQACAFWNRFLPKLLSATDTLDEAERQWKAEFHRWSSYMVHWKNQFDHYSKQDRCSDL
In short: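 Actives from a duplicate single-point screen (25 uM) were followed up in concentration series. Enzyme activity read by absorbance (colorimetric) 0.33 hour after dosing, cell-free, normalized to DMSO, with loss of signal scored.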

Measured: AC50

Sequence of E-selectin (Homo sapiens) (P16581 whole entry, looked up): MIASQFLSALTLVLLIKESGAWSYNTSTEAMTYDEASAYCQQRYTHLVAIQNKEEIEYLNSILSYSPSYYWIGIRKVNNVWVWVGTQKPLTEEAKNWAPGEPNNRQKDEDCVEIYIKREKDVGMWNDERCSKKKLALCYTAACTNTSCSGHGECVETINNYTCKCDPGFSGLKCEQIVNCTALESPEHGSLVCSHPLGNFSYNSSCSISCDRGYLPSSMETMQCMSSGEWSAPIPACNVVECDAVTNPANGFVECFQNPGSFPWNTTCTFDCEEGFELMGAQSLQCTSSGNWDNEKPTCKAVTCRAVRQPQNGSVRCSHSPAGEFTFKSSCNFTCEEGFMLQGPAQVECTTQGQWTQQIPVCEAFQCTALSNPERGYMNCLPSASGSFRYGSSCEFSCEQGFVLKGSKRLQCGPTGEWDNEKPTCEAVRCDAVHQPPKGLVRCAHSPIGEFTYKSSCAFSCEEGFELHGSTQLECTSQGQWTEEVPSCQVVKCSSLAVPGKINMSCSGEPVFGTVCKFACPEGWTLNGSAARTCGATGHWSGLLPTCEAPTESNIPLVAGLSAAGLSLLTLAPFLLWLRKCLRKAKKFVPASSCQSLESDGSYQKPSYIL

CCCSC(=O)N(CCC)CCC
inactive: [1] | CD38, CD38 (gene 952) | CD40, CD40 (gene 958) | CD69, CD69 (gene 969) | [2] | [3] | [4] | [5] | [6] | [7]

Oc1ccccc1Cl
inactive: [1] | CD38, CD38 (gene 952) | CD40, CD40 (gene 958) | CD69, CD69 (gene 969) | [2] | [3] | [4] | [5] | [6] | [7]

COP(=S)(OC)SCN1C(=O)c2ccccc2C1=O
active: [8] 3.41 µM | [9] 766 nM | [10] 6.97 µM | [11] 4.74 µM | [12] 593 nM
not listed: [13] | [14] | [15] | [16]
inactive: all other assays above

Cc1ccc([N+](=O)[O-])cc1
not listed: [8] | [9] | [10] | [11] | [12] | [14] | [15] | [16]
inactive: all other assays above

CCOC(=O)[C@]1(c2ccccc2)Oc2ccccc2[C@@H]1N
inactive: [1] | CD40, CD40 (gene 958) | CD69, CD69 (gene 969) | [2] | [3] | [5] | [7] | [8]
active: [14] 30.1 µM | [4] 24.3 µM | [6] 31.3 µM | [9] 269 nM | [10] 1.3 µM | [11] 5.79 µM | [15] 6.56 µM | [12] 2090 nM | [16] 24.3 µM

COC(=O)c1ccccc1N
inactive: [1] | CD40, CD40 (gene 958) | CD69, CD69 (gene 969) | [14] | [2] | [3] | [4] | [5] | [6] | [7]

Cc1ccc(N)cc1
inactive: [1] | CD40, CD40 (gene 958) | CD69, CD69 (gene 969) | [14] | [2] | [3] | [4] | [5] | [6] | [7]

C=CCc1ccc2c(c1)OCO2
inactive: [1] | CD38, CD38 (gene 952) | CD40, CD40 (gene 958) | CD69, CD69 (gene 969) | [2] | [3] | [4] | [5] | [6] | [7]

CC(C)(O)c1cnn2c(-c3ccc(F)c(-c4c(F)cccc4C#N)c3)cnc2n1
inactive: CD38, CD38 (gene 952) | CD69, CD69 (gene 969) | [2] | [3] | [6] | [7]
active: [1] 20 µM | CD40, CD40 (gene 958) 20 µM | [4] 7.8 µM | [5] 4.31 µM | [11] 2.24 µM

CN(C)[C@@H]1C(=O)C(C(N)=O)=C(O)[C@@]2(O)C(=O)C3=C(O)c4c(O)cccc4[C@@](C)(O)[C@H]3C[C@@H]12
inactive: [1] | CD40, CD40 (gene 958) | CD69, CD69 (gene 969) | [14] | [2] | [3] | [4] | [5] | [6] | [7]

Cn1cc(-c2ccccc2)c(=O)c(-c2cccc(C(F)(F)F)c2)c1
inactive: [1] | CD38, CD38 (gene 952) | CD40, CD40 (gene 958) | CD69, CD69 (gene 969) | [2] | [3] | [4] | [5] | [6] | [7]

CC(O)CCO (centres undefined)
inactive: [1] | CD40, CD40 (gene 958) | CD69, CD69 (gene 969) | [14] | [2] | [3] | [4] | [5] | [6] | [7]
